Compounds without any hit were thinned out: in the full panel of roughly 83,000, 20% have a hit.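 Negative percent growth values reflect cell death: -40 means 40% of the cells present at the start died, and -100 means all died.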 Values without a mark were called inactive. Active and inactive are the calls of the source. How the source made its calls: active means growth percent below 10; inactive means the rest.

Among the data in PubChem BioAssay (NCI) are growth values, retold here.

Some test systems named below: SR leukemia; RPMI-8226 leukemia; OVCAR-8 ovarian; OVCAR-5 ovarian; OVCAR-4 ovarian; SK-OV-3 ovarian; IGROV1 ovarian; OVCAR-3 ovarian; HS 578T breast; NCI/ADR-RES ovarian; T-47D breast; BT-549 breast; MDA-MB-435 melanoma; SW-620 colon; MCF7 breast; HCT-116 colon; HCC-2998 colon; KM12 colon; MDA-MB-468 breast.
Holding throughout (assay): NCI-60 one-dose screen, 48 h (100 = growth as untreated, 0 = no growth, -100 = all killed)
Conditions in all cases: 10 µM unless noted

As for `COc1cc2c(c(OC)c1OC)C(=O)CC(c1cccc(NC(=O)c3cc(NC(=O)[C@H](C)N)ccc3Cl)c1)O2` (some centres not stated), the growth was 9.41% (active) with SR leukemia; 4.69% (active) with RPMI-8226 leukemia; 9.03% (active) with OVCAR-8 ovarian; 88% with OVCAR-5 ovarian; 44.4% in the assay on OVCAR-4 ovarian; 102% in the assay on SK-OV-3 ovarian. The growth in the assay with IGROV1 ovarian is 70.3%; in the assay with OVCAR-3 ovarian, 25.7%; with HS 578T breast it was 66.9%; with NCI/ADR-RES ovarian it was 11.1%; in the assay on T-47D breast, 18.5%; with BT-549 breast it was -5.64% (active). The growth in the assay on MDA-MB-435 melanoma was 2.82% (active); with SW-620 colon, 18.5%; in the assay with MCF7 breast, 13.8%; in the assay with HCT-116 colon, 23.4%; in the assay on HCC-2998 colon, 81%; in the assay with KM12 colon it was 41.7%. Besides, in the assay on MDA-MB-468 breast, the growth was 9.2% (active).

In the case of `Cc1ccc(C(SCCNCc2cc(N(C)C)ccn2)(c2ccccc2)c2ccccc2)cc1`, the growth with SR leukemia was -45.1% (active); in the assay on RPMI-8226 leukemia, -54.6% (active); in the assay with OVCAR-8 ovarian, -52.5% (active); in the assay with OVCAR-5 ovarian it was -19.9% (active); with OVCAR-4 ovarian, 11.4%; with SK-OV-3 ovarian it was -10.5% (active). Further, the growth in the assay with IGROV1 ovarian is 6.28% (active); with OVCAR-3 ovarian, -46.7% (active); with HS 578T breast, -45.7% (active); in the assay with NCI/ADR-RES ovarian it was -56.8% (active); in the assay on T-47D breast it was -39% (active); in the assay with BT-549 breast, -51.8% (active). For the same compound, the growth was -75.4% (active) in the assay with MDA-MB-435 melanoma; -79.4% (active) in the assay with SW-620 colon; -80.5% (active) in the assay with MCF7 breast; -80.5% (active) with HCT-116 colon; -93.8% (active) in the assay on HCC-2998 colon; -40.1% (active) in the assay on KM12 colon. In the assay on MDA-MB-468 breast, the growth is -69.5% (active).

For the compound `C#CCOc1cc(N(CC)CC)ccc1C(C(=O)NC(C)(C)C)N(C(=O)C1CCc2cc(F)ccc2O1)c1ccc(F)c(Cl)c1` (configuration not stated), the growth in the assay with SR leukemia was 35%; in the assay on RPMI-8226 leukemia it was 38.3%; in the assay on OVCAR-8 ovarian it was 69%; with OVCAR-5 ovarian, 82.7%; in the assay with OVCAR-4 ovarian, 57.8%; in the assay with SK-OV-3 ovarian, 73.1%. The growth in the assay with IGROV1 ovarian was 70.5%; in the assay on OVCAR-3 ovarian, 57.7%; with HS 578T breast, 75.2%; in the assay on NCI/ADR-RES ovarian, 72.9%; in the assay on T-47D breast, 42.3%; in the assay on BT-549 breast, 61.9%. Also, the growth was 65.7% with MDA-MB-435 melanoma; 74.3% with SW-620 colon; 30.5% with MCF7 breast; 38.2% with HCT-116 colon; 92% in the assay on HCC-2998 colon; 57.5% in the assay on KM12 colon. In addition, the growth in the assay on MDA-MB-468 breast is 37.6%.

Regarding `COc1ccc(-c2nc3cc(C)ccc3n2CC(=O)N=Nc2c(O)[nH]c3ccccc23)cc1`, the growth in the assay on SR leukemia is 0.97% (active); with RPMI-8226 leukemia it was 59.3%; with OVCAR-8 ovarian, -58.1% (active); with OVCAR-5 ovarian, 13.8%; in the assay with OVCAR-4 ovarian, -25.3% (active); in the assay on SK-OV-3 ovarian, 47.8%. Also, the growth in the assay on IGROV1 ovarian was 59.3%; in the assay with OVCAR-3 ovarian, -33.8% (active); with HS 578T breast it was 4.27% (active); with NCI/ADR-RES ovarian, -47.1% (active); with T-47D breast, 28.9%; in the assay with BT-549 breast, -63.2% (active). The growth in the assay on MDA-MB-435 melanoma was 12.4%; with SW-620 colon, 6.89% (active); in the assay with MCF7 breast, 20%; in the assay with HCT-116 colon, -95.1% (active); in the assay with HCC-2998 colon it was 26.8%; in the assay with KM12 colon it was 14.1%. In addition, in the assay with MDA-MB-468 breast, the growth was -0.636% (active).

On to `Cc1ccc(C(=O)NN2C(=O)/C(=C/C=C/c3ccc([N+](=O)[O-])o3)SC2=S)cc1`, for which the growth in the assay on SR leukemia was 2.44% (active); in the assay with RPMI-8226 leukemia it was -1.56% (active); with OVCAR-8 ovarian it was -75.9% (active); in the assay with OVCAR-5 ovarian it was -94.9% (active); in the assay with OVCAR-4 ovarian it was -100% (active); in the assay with SK-OV-3 ovarian, -78.1% (active). Also, the growth in the assay with IGROV1 ovarian was -90.3% (active); in the assay with OVCAR-3 ovarian, -97.3% (active); in the assay with HS 578T breast, -18.3% (active); with NCI/ADR-RES ovarian, -48.8% (active); in the assay on T-47D breast, -61.1% (active); in the assay with BT-549 breast it was -90% (active). Besides, the growth is -66.3% (active) in the assay with MDA-MB-435 melanoma; -69.1% (active) in the assay with SW-620 colon; -49.2% (active) with MCF7 breast; -77.7% (active) with HCT-116 colon; -90% (active) in the assay on HCC-2998 colon; -83.2% (active) in the assay on KM12 colon. The growth with MDA-MB-468 breast was -85.7% (active).

As to `CCOC(=O)C(N=Nc1ccc(S(=O)(=O)N=C(N)N)cc1)C(C)=O` (configuration not stated), the growth is 99.4% in the assay with SR leukemia; 98.5% in the assay on RPMI-8226 leukemia; 104% in the assay with OVCAR-8 ovarian; 104% in the assay on OVCAR-5 ovarian; 105% with OVCAR-4 ovarian; 138% with SK-OV-3 ovarian. Besides, the growth with IGROV1 ovarian is 110%; in the assay on OVCAR-3 ovarian, 113%; in the assay on HS 578T breast it was 111%; with NCI/ADR-RES ovarian it was 113%; with T-47D breast, 105%; in the assay with BT-549 breast it was 113%. The growth was 105% with MDA-MB-435 melanoma; 102% in the assay with SW-620 colon; 97.9% in the assay on MCF7 breast; 109% in the assay with HCT-116 colon; 120% in the assay on HCC-2998 colon; 103% in the assay with KM12 colon. Besides, in the assay on MDA-MB-468 breast, the growth was 92.9%.

For `O=C(N1c2ccccc2Sc2ccccc21)n1ccc2cccnc21`, the growth was 12.1% in the assay with SR leukemia; 40.4% with RPMI-8226 leukemia; 88.1% in the assay with OVCAR-8 ovarian; 98.5% in the assay with OVCAR-5 ovarian; 65.6% with OVCAR-4 ovarian; 79.9% in the assay with SK-OV-3 ovarian. The growth in the assay with IGROV1 ovarian was 72%; in the assay with OVCAR-3 ovarian, 82%; with HS 578T breast it was 70.7%; in the assay with NCI/ADR-RES ovarian it was 57.7%; in the assay with T-47D breast, 27.7%; in the assay on BT-549 breast, 60.2%. In addition, the growth with MDA-MB-435 melanoma is 19.7%; in the assay on SW-620 colon, 58.4%; with HCT-116 colon it was 34.9%; in the assay on HCC-2998 colon, 85.1%; in the assay on KM12 colon, 49.2%; in the assay on MDA-MB-468 breast it was 51.8%.
